About 83,000 compounds went through this panel and 20% of them were active in at least one assay; those are over-represented in the sample as a whole.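 Compound tested at a single concentration for 48 hours in 96-well plates; a percent growth value below 10 was scored as active.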 Activity calls are given as the source filed them.
What was measured:
Assay in all cases: NCI-60 one-dose screen, 48 h (100 = growth as untreated, 0 = no growth, -100 = all killed)
Details in all cases: 10 µM unless noted
[1] = test system: HCT-15 colon
[2] = test system: HT29 colon
[3] = test system: SNB-75 CNS
[4] = test system: SNB-19 CNS
[5] = test system: U251 CNS
[6] = test system: PC-3 prostate
[7] = test system: SK-MEL-5 melanoma
[8] = test system: UACC-62 melanoma
[9] = test system: LOX IMVI melanoma
[10] = test system: SK-MEL-28 melanoma

Measured: growth

O=C(Nc1cccnc1Nc1ccc(Cl)cc1)c1cn(Cc2cccc(Oc3ccccc3)c2)nn1
inactive: [1] 25.6% | [2] 27.2% | [3] 42.1% | [4] 50.1% | [5] 39.4% | [6] 35% | [7] 12.6% | [8] 30.6% | [9] 31.1% | [10] 61.7%

CN(C)CCCn1c2c(c3cnccc3c1=O)C(=O)c1ccccc1-2
inactive: [3] 10.6%
active: [1] -3.54% | [2] -2.38% | [4] 1.02% | [5] 0.151% | [6] -5.36% | [7] -75.8% | [8] -64.6% | [9] -44.9% | [10] -28.1%

CN1C(=O)/C(=C/c2ccc(C(=O)Nc3ncc(Cc4cc(Cl)ccc4Cl)s3)cc2)SC1=S
inactive: [1] 49% | [2] 64% | [3] 63.1% | [4] 87.8% | [5] 82.7% | [6] 65.8% | [7] 67% | [8] 34.2% | [9] 41.7% | [10] 77%

CS(=O)(=O)c1ccc(-c2nc3ccccc3n2CC(=O)N/N=C/c2ccccc2)cc1
inactive: [1] 100% | [2] 88.5% | [3] 96.5% | [4] 107% | [5] 109% | [6] 96.9% | [7] 100% | [8] 94.4% | [9] 107% | [10] 103%

COc1ccc2cc(-c3nc4ccc(C)cn4c3NCc3ccco3)c(=O)[nH]c2c1
inactive: [1] 75.8% | [2] 79.9% | [3] 56% | [4] 34.6% | [5] 75.1% | [6] 46.1% | [7] 56.9% | [8] 46% | [9] 75.8% | [10] 81.8%

CN(C)Cc1cc(C(C)(C)C)cc(Br)c1O
inactive: [1] 95.6% | [2] 81.8% | [3] 91.5% | [4] 113% | [5] 107% | [6] 90.5% | [7] 96.1% | [8] 101% | [9] 103% | [10] 112%

CNC(=O)c1cc(Oc2ccc3c(c2)sc2nc(-c4cc(C(F)(F)F)cc(C(F)(F)F)c4)cn23)ccn1
inactive: [1] 70.9% | [2] 38.7% | [3] 23.3% | [4] 62.8% | [5] 38.6% | [6] 45.4% | [7] 33% | [8] 53.3% | [9] 50.1% | [10] 79.3%

N#Cc1c(-c2ccc(Br)cc2)nc2c(N=Nc3ccc(S(N)(=O)=O)cc3)c(N)nn2c1N
inactive: [1] 94.3% | [2] 42.8% | [3] 56.9% | [4] 61.6% | [5] 41.3% | [6] 37.6% | [7] 45.8% | [8] 72.4% | [9] 28.9% | [10] 63.2%

CCOC(=O)c1cn2ncnc(Oc3ccc(NC(=O)NC4CC4)c(Cl)c3)c2c1C
inactive: [1] 81.7% | [2] 95.1% | [3] 83.8% | [4] 89% | [5] 80.7% | [6] 89.2% | [7] 88.7% | [8] 77.8% | [9] 85.4% | [10] 107%

C=CC(CC(c1ccccc1)(c1ccccc1)c1ccccc1)N(CC)CC (stereo not given)
inactive: [1] 41.4% | [2] 16.2% | [3] 68.1% | [4] 98.3% | [5] 62% | [6] 44.9% | [7] 13.5% | [8] 44.2% | [9] 71.6% | [10] 61.6%

CCOC(=O)c1c(C)nc2c(c1N)C(=O)C(=O)N2Cc1ccc(OC)cc1
inactive: [1] 22.7% | [2] 26.5% | [3] 30% | [4] 80% | [5] 38.1% | [6] 47.9% | [7] 81% | [8] 53.3% | [9] 61.1% | [10] 76.7%

CC(C)c1ccc2c(c1)CC[C@H]1[C@](C)(C(=O)OCC#CCN3CCCC3)CCC[C@]21C
inactive: [1] 42.7% | [2] 36.8% | [3] 88.6% | [4] 86.8% | [5] 69.2% | [6] 61.9% | [7] 64.7% | [8] 55.4% | [9] 91.1% | [10] 76%

Cc1cccc(N2C(=O)/C(=C/C(Cl)=C/c3ccc([N+](=O)[O-])cc3)SC2=S)c1C
inactive: [4] 26.3% | [10] 24.2%
active: [1] -20.3% | [2] -7.89% | [3] -19.1% | [5] 4.72% | [6] 8.37% | [7] -33.4% | [8] 0.485% | [9] -70.4%
